Assay outcomes deposited in PubChem BioAssay by The Scripps Research Institute Molecular Screening Center.
DAX1 inh-1 – DAX1 (NR0B1) inhibitors, primary screen, cell-based, HEK293, Gal4-DAX1, luciferase luminescence; 0.99% of 340,000 active; inhibition, % at 6.75 µM; AID 504766, 2011; HEK293 Gal4-DAX1 luciferase reporter; Nuclear receptor subfamily 0 group B member 1 (Homo sapiens), P51843;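 active = inhibition above the mean over all tested compounds plus 3 SD, cut at about 4.2% in these data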;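 also: 0% = DAX1-transfected cells with DMSO and 100% = empty-vector control cells with DMSO; inhibition shows as a rise in luminescence from relieved DAX1 repression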
Target sequence (P51843 207-470 limits assumed): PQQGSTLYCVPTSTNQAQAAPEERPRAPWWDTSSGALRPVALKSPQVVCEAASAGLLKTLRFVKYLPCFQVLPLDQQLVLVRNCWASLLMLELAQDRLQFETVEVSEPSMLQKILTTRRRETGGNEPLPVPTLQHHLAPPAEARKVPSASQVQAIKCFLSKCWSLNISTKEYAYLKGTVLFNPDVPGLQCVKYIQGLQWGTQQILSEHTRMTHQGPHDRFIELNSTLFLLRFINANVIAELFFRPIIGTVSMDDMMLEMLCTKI
hcDAF-12 act – H. contortus DAF-12 nuclear receptor activators, primary screen, cell-based, luminescence, HEK293, lit1-tk-luc reporter | HEK293 hcDAF-12 lit1-tk-luc reporter; 0% DMSO, 100% Δ7-dafachronic acid | activation, % at 6.8 µM | 1.4% of 370,000 active | AID 652067, 2013;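 active = activation above the mean of all tested compounds plus 3 SD, cut at about 5.5% in these data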;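 also: 100% = response to 3 µM Δ7-dafachronic acid high control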
hgDAF12 agonist – H. glycines DAF-12 receptor agonists, primary screen, cell-based, luminescence, HEK293, GAL4 fusion, UAS-luciferase; Nuclear hormone receptor DAF-12 (Heterodera glycines), GAL4 fusion; 1.8% of 370,000 active; AID 687014, 2013; HEK293 GAL4-hgDAF12 UAS-luciferase reporter, agonist luminescence; normalized to butyrate control; activation, % at 6.8 µM;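 active = activation above a cutoff set at the mean of all screened compounds plus 3 SD, cut at about 10% in these data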;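 also: 0% = DMSO wells and 100% = sodium butyrate wells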
ssDAF12 agonist – S. stercoralis DAF-12 nuclear receptor activators, primary screen, cell-based, luminescence, HEK293, GRIP1 co-expression, lit1-tk-luc. HEK293 ssDAF-12/GRIP1 lit1-tk-luc reporter; % of 3 µM dafachronic acid response. activation, % at 6.8 µM. 1% of 370,000 active. AID 652126, 2013;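 active = activation above the mean over all tested compounds plus 3 SD, cut at about 0.9% in these data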;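 also: 0% = DMSO-only wells and 100% = 3 µM delta7-dafachronic acid wells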
DAX1 inh-2 – DAX1 (NR0B1) inhibitors on StAR promoter, primary screen, cell-based, luminescence, SF-1 (NR5A1), full-length DAX-1 | HEK293T StAR-luciferase reporter, SF-1/DAX-1 repression relief | inhibition, % at 6.8 µM | 1.1% of 370,000 active | AID 652010, 2013;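 active = inhibition above the mean over all tested compounds plus 3 SD, cut at about 3.6% in these data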;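 also: 0% = DAX-1 cells with DMSO and 100% = cells lacking DAX-1 with DMSO; higher inhibition means more luminescence from relief of DAX-1 repression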
* marks the source's active call; other numbers are inactive results; x = not tested or not shown. Rows were chosen to be rich in hits. Some 4.1% of all compounds tested hit in one or more screens of this group.

SMILES | DAX1 inh-1 | hcDAF-12 act | hgDAF12 agonist | ssDAF12 agonist | DAX1 inh-2
CC(=O)Nc1ccc(-c2cc(NC(C)=O)n(-c3ccccc3)n2)cc1 | 0 | -1 | 2 | -1 | -1
Nc1[nH]c(C(=O)c2ccccc2)c(-c2cccc(C(F)(F)F)c2)c1C(=O)c1c[nH]c2ccccc12 | x | 1 | 3 | 0 | 0
O=C(Nc1ccc2c(c1)CCC2)C1COc2ccccc2O1 (configuration not stated) | 1 | 4 | 12* | 0 | 3
O=[N+]([O-])c1ccc(Nc2ccc3ccccc3c2)nc1 | 1 | 3 | 11* | -1 | -1
Cc1cc(C(C)(C)C)ccc1Oc1cccc2c1S(=O)(=O)N(C1CCCC1)CC(COCc1ccccc1)O2 (configuration not stated) | 1 | 0 | 3 | 0 | 3.6*
CC/C(C)=N/Nc1nc(-c2cc3cccc(OC)c3oc2=O)cs1 | x | 5 | 12* | -1 | 2
CCn1c(SCC(=O)c2ccc(-c3ccccc3)cc2)nnc1-c1ccc(C(C)(C)C)cc1 | x | 1 | 1 | -2 | -2
CCc1ccccc1Nc1ccc(C(=O)O)cc1N | 6.6* | 2 | 7 | -2 | 0
CC(C)(C)OC(=O)N1CCc2onc(-c3ccc(-n4cc(C5=CCCCC5)nn4)cc3)c2C1=O | x | -1 | 6 | -1 | 1
O[C@@H]1[C@@H](O)[C@H](n2c3ccc(Cl)cc3c3ccc4c5cc(Cl)ccc5[nH]c4c32)OC[C@H]1O | x | 1 | 5 | -2 | -1
O=[N+]([O-])c1ccc2nc(CNc3nc(N4CCOCC4)nc4c3ncn4-c3ccsc3)[nH]c2c1 | x | -6 | -12 | -3 | x
O=C(Cc1cccc2ccccc12)Nc1ccc(Br)cc1C(=O)O | 5.6* | -1 | 1 | -1 | 0
O=C(CN1CCN(c2ccccc2O)CC1)NC(=O)NCc1ccco1 | 1 | -1 | -1 | -1 | 1
CN1C(c2ccccc2)CC(C)(O)CC1c1ccccc1 (configuration not stated) | x | 2 | -2 | 0 | 1
CCc1nc2ccc(C(=O)NCCc3ccccn3)cn2c1N(C)Cc1ccc(N(C)C)cc1 | x | 0 | -1 | -1 | -1
CC1=NN(C(N)=S)C(=O)C1N=Nc1ccc(C)c(Br)c1 (configuration not stated) | 2 | 6.1* | 8 | 0 | 1
O=C(CCCC1=NS(=O)(=O)c2ccccc2N1)N1CCN(c2ccccc2Cl)CC1 | x | -2 | -3 | -1 | -1
C=CCN(CC#CCN(C)C(=O)c1cccn1C(=O)OC(C)(C)C)Cc1ccc(OC)cc1OC | x | -4 | -3 | -2 | -1
CC(C)Cn1cc(C(=O)NCCCN2CCC(C)CC2)c2c3ccccc3n(C)c2c1=O | 5.3* | 3 | -2 | -1 | 2
CCN(CC)S(=O)(=O)c1ccc(-c2csc(C)n2)cc1 | 6.5* | -1 | -1 | -1 | 1
O=C(c1cc(COc2ccc3c(c2)CCCC3)on1)N1CCCC1 | 4 | 4 | 10 | 1 | 4.0*
O=C(c1ccc(Cl)cc1)C1CCN(c2ncnc3sccc23)CC1 | x | -6 | -5 | -3 | x
Cc1ccc(O)c(C2=Nc3ccccc3N=C(c3cccs3)C2)c1 | -1 | 1 | 1 | -1 | 0
CC(=O)c1cc(-c2ccc(Cl)c(C(F)(F)F)c2)c(=O)n2c1CCC2 | x | 1 | 0 | -2 | -1
O=[N+]([O-])c1ccc2[nH]c(=S)sc2c1 | -1 | 3 | 3 | 2.2* | 0
SMILES | DAX1 inh-1 | hcDAF-12 act | hgDAF12 agonist | ssDAF12 agonist | DAX1 inh-2
O=C(CCC(=O)NNc1nc2ccccc2c2nc(-c3ccccc3)nn12)NCCCN1CCOCC1 | 0 | 5.6* | 5 | 0 | 0
FC(F)(F)c1ccc(Oc2ccc(Cl)cc2Br)nc1 | 0 | -1 | 0 | 25* | 0
O=C(NCc1ccc(C(=O)NC2CCCC2)cc1)c1cccc(Br)c1 | x | -2 | -2 | 0 | 0
N#Cc1ccc(-c2nc3ccc(Cl)cn3c2Cc2ccccc2)cc1 | x | -2 | 3 | 0 | 1
COc1ccc(C)cc1S(=O)(=O)N(C)CC(=O)N1CCCC1 | 4.8* | -2 | -3 | -1 | 0
O=C(Nc1ccccc1)Nc1ccc(F)cc1F | 0 | 0 | 3 | -1 | 1
CCN1C[C@@H]2[C@@H]3C(=O)N(C)C(=O)[C@@H]3[C@](CC)(C1=O)N2C(=O)c1ccc(F)cc1 | 4.6* | 1 | 2 | 0 | 1
CCc1ccc(Oc2cc(C)nc(N)n2)cc1 | 1 | 2 | 11* | 0 | 2
Cc1ccc(-c2cc(C(=O)NN=Cc3cccc(Oc4ccccc4)c3)[nH]n2)cc1C | x | -3 | 1 | -1 | 0
COc1ccc(OC)c(S(=O)(=O)N2CCC(C(=O)NCC3COCCO3)CC2)c1 (configuration not stated) | x | -3 | 1 | 0 | 1
Cc1cc(C(=O)CN2C(=O)NC3(CCCCCC3)C2=O)c(C)n1C | 0 | 0 | 4 | -1 | 2
O=C(COc1ccc(Cl)cc1)NNC(=O)c1ccc2c(=O)n3c(nc2c1)CCC3 | -1 | 0 | -2 | -1 | 4.1*
NC(=O)Nc1ccccc1C(=O)N1CCC(O)(c2ccc(Cl)cc2)CC1 | 5.4* | x | x | x | x
COc1ccc(C2CCC3(CCC(=O)N3CCO)CC2)cc1 (configuration not stated) | x | 2 | 0 | -1 | 0
Cc1ccc2nc(N3CCOCC3)c(C=O)cc2c1 | 8.2* | -2 | 1 | -1 | 0
CCc1ccc(C2C(C(=O)O)c3ccccc3C(=O)N2C)cc1 (configuration not stated) | 1 | 0 | 0 | -1 | 0
CCN1CCN(CCCNC(=O)CCC(=O)N2CCOc3ccccc32)CC1 | 0 | 5.7* | -3 | -1 | 1
COc1ccccc1NC(=S)N1CC(C)OC(C)C1 (configuration not stated) | 4.6* | -1 | -2 | -2 | 0
CN1C(=O)c2ccccc2C(C(=O)O)C1c1cn(C)c2ccccc12 (configuration not stated) | 0 | 5.9* | 0 | -1 | 0
CC(C)=CCCC1(C)C=Cc2c(c(C)cc3c2[nH]c2cc(O)ccc23)O1 (configuration not stated) | 4.9* | 0 | -1 | 1 | 1
Cc1cc(C)cc(NC(=O)CCc2c(C)nn(-c3ccc(N4CCCCC4)nn3)c2C)c1 | 0 | 0 | 8 | 0 | 4.1*
COc1ccccc1Cc1c(-c2ccc(F)cc2)nc2c3ccccc3ccn12 | x | 5.8* | 5 | 0 | 0
NC(COCc1ccccc1)c1csc(Nc2ccc(S(N)(=O)=O)cc2)n1 (configuration not stated) | x | 0 | -1 | -1 | 1
